Results from PubChem BioAssay (NCATS).
Results filed as inconclusive are left out. Calls of active or inactive are those of the source. Calls follow the shape of the dose curve; as a rule, active = well fitted inhibition curve with a large enough effect; inconclusive = small, poorly fitted or top-dose-only effect, or effect the other way; inactive = flat fitted curve, though single readings scatter.

Test: qHTS for Inhibitors of Plasmodium falciparum (CP250) proliferation (AID 504320)
Conditions: P. falciparum CP250 in erythrocytes, SYBR Green DNA, 72 h; series mostly up to 6.7 µM
Text: Plasmodium falciparum is a virulent malarial parasite that kills 1-2 million people worldwide each year. Malaria not only inflicts tremendous suffering and morbidity on the human population, but has dramatically influenced the course of civilization with profound sociological and economic implications (Shah, S. 2010). Transmitted by mosquitoes, the sporozoite form of the parasite enters the blood stream to infect hepatocytes, where they become merozoites that infect red blood cells (erythrocytes). Within erythrocytes, merozoites begin a […] cycle of growth and division, after which the parasite is released to infect new red blood cells. Gametocytes, which form within erythrocytes as well, circulate in the bloodstream and are ingested by the mosquito, thereby completing the life cycle (see CDC website). To profile malarial lines for differential chemical responses and to identify inhibitors of malarial growth, an assay that measures P. falciparum growth and replication within erythrocytes was employed. This assay uses a DNA binding fluorescent dye (SYBR Green) to detect parasite DNA following cell lysis. Because mature erythrocytes lack DNA, only Plasmodium-derived DNA is detected. The P. falciparum line cp250, derived from a malarial isolate from Cambodia, (Mu, J., et al. 2010) was added to the panel of lines, Dd2, HB3, 7G8 and GB4 in this study. Laboratory of Assay Development and Screening Technology [ADST] and NIH Chemical Genomics Center [NCGC] Boston University, Chemistry Department, Center for Chemical Methodology and Library Development [CMLD-BU] NIH National Institute of Allergy and Infectious Diseases [NIAID]
ADST Assay Protocol Summary: The 1536-well SYBR Green viability assay was based on the method of Bennett et al (2004) and described previously in 1536-well format (Yuan J., et al. 2009). For screening 3 ul culture medium was dispensed into 1536 well black clear bottom plates (Aurora Biotechnologies) using a Multidrop Combi (Thermo Fisher Scientific Inc.), 23 nL compounds in DMSO were added by a pin transfer (Cleveland, P.H. and Koutz, P.J, 2005) using a pin tool-based delivery system (Kalypsys), and 5 ul of erythrocytes infected with P. falciparum one of five lines (cp250, Dd2, HB3, 7G8 or GB4, 0.3% parasitemia, 2.5% hematocrit final concentration) were added. The plates were incubated at 37C in a humidified incubator in 5% CO2 for 72 h, and 2 ul lysis buffer (20 mM Tris HCl, 10 mM EDTA, 0.16% saponin, 1.6% triton X, 10X SYBR Green I (supplied as 10,000X final concentration by Invitrogen) was added to each well. The plates were mixed for 25 sec with gentle shaking and incubated overnight at room temperature in the dark. The following morning, fluorescence intensity at 485(14) nm excitation and 535(25) nm emission wavelengths was measured on an EnVision (Perkin Elmer) plate reader. Plate reads were normalized relative to the control inhibitor (0.29 uM artemisinin) and vehicle (DMSO) wells present on each plate and then corrected by an algorithm using vehicle-only control plates at the beginning and end of the compound plate stack. References Shah, S. (2010). The Fever: how malaria has ruled humankind for 500,000 years. New York, Sarah Crichton Books. CDC web site, http://www.cdc.gov/malaria/about/biology/index.html Mu, J., Myers, R.A., Jiang, H., Liu, S., Ricklefs, S., Waisberg, M., Chotivanich, K., Wilairatana, P., Krudsood, S., White, N.J., et Plasmodium falciparum genome-wide scans for positive selection, recombination hot spots and resistance to antimalarial drugs Nature Genetics 2010, 42, pp 268-271 Bennett TN, Paguio, M., Gligorijevic, B., Seudieu, C., Kosar, A. D., Davidson, E., and Roepe, P. D. Novel, rapid, and inexpensive cell-based quantification of antimalarial drug efficacy Antimicrobial Agents Chemother. 2004, 48(5): pp 1807-10 Yuan J, Johnson RL, Huang RL, Wichterman J, Jiang HY, Hayton K, Fidock DA, Wellems TE, Inglese J, Austin CP, Su XZ. […]

Potency, inactive:
COC(=O)N1C(/C=C/C=C/c2ccc(OC)cc2)=Cc2ccccc2C1CC(C)=O (stereo not given), CC#CCN1c2ccccc2[C@]23C[C@@H](C(=O)OC)N(C(=O)CC(C)C)C2=NC(C(=O)OC)=C(C(=O)OC)[C@H]13, COc1ccc(-c2nc(-c3ccccc3)c(Nc3c(C)cccc3C)o2)cc1, C[C@H]1Cc2c(COc3ccccc3)nc3c(c2CO1)CN(C(=O)Cc1cccs1)CC3, CC#CCN1c2ccccc2[C@]23C[C@@H](C(=O)OC)N(S(=O)(=O)c4c(C)noc4C)C2=NC(C(=O)OC)=C(C(=O)OC)[C@H]13, C=CCN1C=C2C(=O)C(C)(OC(=O)c3cnc4ccccc4n3)C(=O)C=C2C=C1/C=C/COC (stereo not given), CC#CCN1c2ccccc2[C@]23C[C@@H](C(=O)OC)N(C(=O)c4ccc(Br)cc4)C2=NC(C(=O)OC)=C(C(=O)OC)[C@H]13, CCCCc1cc2c(cn1)=C(OC(=O)c1ccc(Cl)nc1)C(C)(OC(=O)CC)C(=O)C=2 (stereo not given), COC(=O)[C@H]1[C@@H](C)N(Cc2ccccc2)C(=O)N[C@H]1c1cccc(C(F)(F)F)c1, CCOC(=O)CN1C(=O)N(CC)C(C)=C(C(=O)OC)[C@@H]1c1ccccc1, CCOC(=O)CN1C(=O)N[C@@H](c2ccccc2)[C@@H](C(=O)OC)[C@H]1C, CCCCC1=CC2=CC(=O)C(C)(OC(=O)CC)C(=O)C2=CN1CCCN(CC)CC (stereo not given), CCN1C(=O)N[C@@H](c2cccc(F)c2)C(C(C)=O)=C1C, COC(=O)CCC(=O)OC1(C)C(=O)C2=CN(Cc3ccco3)C(c3ccc(OC)cc3)=CC2=C(Br)C1=O (stereo not given), COC(=O)CCC(=O)OC1(C)C(=O)C=C2C=C(C3CC3)N(C3CCCCC3)C=C2C1=O (stereo not given), CC(C)CN1C=C2C(=O)C(C)(OC(=O)CCc3ccccc3)C(=O)C=C2C=C1c1ccc(C#N)cc1 (stereo not given), COC(=O)[C@H]1[C@@H](C)N(Cc2ccccc2)C(=O)N[C@H]1c1ccccc1, C[C@@H]1C[C@](C)(C(=O)c2ccc3ccccc3c2)C=C1c1ccc2ccccc2c1, COC(=O)C1=C(C(=O)OC)[C@@H]2N(C)c3ccc(OC)cc3[C@@]23C[C@@H](C(=O)OC)N(S(=O)(=O)c2ccc(C)cc2)C3=N1, COC(=O)CCCC1=CC2=C(c3ccccc3)C(=O)C(C)(OC(=O)C3CCCC3)C(=O)C2=CN1C1CCCC1 (stereo not given), CCOC(=O)CN1C(=O)N[C@@H](c2cccc(C(F)(F)F)c2)[C@@H](C(=O)OC)[C@H]1C, COC/C=C/C1=CC2=CC(=O)C(C)(OC(=O)c3cnc4ccccc4n3)C(=O)C2=CN1C1CCCC1 (stereo not given), COC(=O)C1=C(C(=O)OC)[C@@H]2N(C)c3ccc(OC)cc3[C@@]23C[C@@H](C(=O)OC)N(S(=O)(=O)c2ccc4c(c2)OCCN4C)C3=N1, COC(=O)C1=C(C(=O)OC)[C@@H]2Nc3ccccc3[C@@]23C[C@@H](C(=O)OC)N(S(=O)(=O)c2c(C)noc2C)C3=N1, CCCCC1=CC2=CC(=O)C(C)(OC(=O)CC)C(=O)C2=CN1C1CCCC1 (stereo not given), CCCCc1nc2c(c3c1C[C@H](C)OC3)CN(S(=O)(=O)c1c(C)noc1C)CC2, C[C@H]1Cc2c(COc3ccccc3)nc3c(c2CO1)CN(S(=O)(=O)c1ccc(Cl)c2nonc12)CC3, COC(=O)CCCC1=CC2=C(c3ccccc3)C(=O)C(C)(OC(=O)C3CCCC3)C(=O)C2=CN1CC(C)C (stereo not given), C=CCN1c2ccccc2[C@]23C[C@@H](C(=O)OC)N(S(=O)(=O)c4cccs4)C2=NC(C(=O)OC)=C(C(=O)OC)[C@H]13, COc1cccc([C@@H]2Oc3ccc(Br)cc3C(=O)[C@@H]2OC(=O)Nc2cc(OC)c(OC)c(OC)c2)c1, COc1ccc(O[C@H]2C=C[C@@H](c3ccccc3)O[C@H]2COC(=O)CCC(C)=NO[C@H](C)c2cn([C@H](CO)Cc3ccccc3)nn2)cc1, COC(=O)[C@@H]1[C@@H](C)N(Cc2ccccc2)C(=O)N[C@H]1c1cccc(C(F)(F)F)c1, COC(=O)c1ccccc1S(=O)(=O)N1CCc2nc(COc3ccccc3)c3c(c2C1)CO[C@@H](C)C3, CCOC(=O)N1C2=NC(C(=O)OC)=C(C(=O)OC)[C@@H]3N(C)c4ccc(OC)cc4[C@]23C[C@H]1C(=O)OC, CCCCCCC#C[C@@H]1C=C[C@H](OC(C)=O)[C@@H](COC(C)=O)O1, COC(=O)C1=C(C(=O)OC)[C@@H]2Nc3ccccc3[C@@]23C[C@@H](C(=O)OC)N(C(=O)c2ccc(Br)cc2)C3=N1, C=CCN1c2ccccc2[C@]23C[C@@H](C(=O)OC)N=C2NC(C(=O)OC)=C(C(=O)OC)[C@H]13, CCN(CC)CCCN1C=C2C(=O)C(C)(OC(=O)c3cccs3)C(=O)C=C2C=C1CCCC(=O)OC (stereo not given), COc1cccc(CC(=O)N2CCc3nc(-c4ccc(OC)cc4C)c4c(c3C2)CO[C@@H](c2ccccc2)C4)c1, CC#CCN1c2ccccc2[C@]23C[C@@H](C(=O)OC)N(C(=O)c4cccs4)C2=NC(C(=O)OC)=C(C(=O)OC)[C@H]13
